What was measured:
Test in all cases: DAPPL (digital affinity profiling via proximity ligation, sequencing); 10 mM Tris-HCl pH 7.5, 50 mM NaCl, 1 mM DTT, 4% glycerol, room temperature, 30 min; GST-TFs on glutathione beads, 16-mer random dsDNA library, 0.1% formaldehyde crosslink after washing; high values mean tight binding
FLI1 = biological target: T1, FLI1 (Homo sapiens, UniProt Q01543 1-452); details: protein: recombinant; tags: N-terminal GST; dsDNA, one strand shown
T1 sequence: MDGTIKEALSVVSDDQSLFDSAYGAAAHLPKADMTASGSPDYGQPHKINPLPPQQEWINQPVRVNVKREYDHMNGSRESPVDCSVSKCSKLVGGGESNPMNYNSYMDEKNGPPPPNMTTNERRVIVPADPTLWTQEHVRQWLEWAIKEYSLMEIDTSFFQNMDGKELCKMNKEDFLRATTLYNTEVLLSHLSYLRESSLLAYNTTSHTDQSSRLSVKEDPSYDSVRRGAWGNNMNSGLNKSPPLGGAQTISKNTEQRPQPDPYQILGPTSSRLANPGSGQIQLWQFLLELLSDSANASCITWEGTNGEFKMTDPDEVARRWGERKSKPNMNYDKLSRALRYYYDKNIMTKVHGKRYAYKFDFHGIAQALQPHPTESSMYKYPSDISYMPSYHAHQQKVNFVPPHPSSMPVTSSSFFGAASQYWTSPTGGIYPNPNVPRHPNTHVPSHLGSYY
Summary of the method: (§1)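 Pools were built from human transcription factors expressed in yeast as GST fusions, captured on glutathione beads and DNA-barcoded, along with a tag-only sample. Incubation with 200 nmole of a 16-mer random double-stranded DNA library lasted 30 min at room temperature in Tris/NaCl/DTT/glycerol buffer, and was followed by washing, 0.1% formaldehyde crosslinking, proximity ligation, PCR amplification and Illumina NextSeq500 sequencing. Binding signal is the quotient of each hexamer's read frequency for a factor and its frequency for the tag-only sample.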

ELK1 = biological target: T2, ELK1 (Homo sapiens, UniProt P19419 1-428); details: protein: recombinant; tags: N-terminal GST; dsDNA, one strand shown
T2 sequence: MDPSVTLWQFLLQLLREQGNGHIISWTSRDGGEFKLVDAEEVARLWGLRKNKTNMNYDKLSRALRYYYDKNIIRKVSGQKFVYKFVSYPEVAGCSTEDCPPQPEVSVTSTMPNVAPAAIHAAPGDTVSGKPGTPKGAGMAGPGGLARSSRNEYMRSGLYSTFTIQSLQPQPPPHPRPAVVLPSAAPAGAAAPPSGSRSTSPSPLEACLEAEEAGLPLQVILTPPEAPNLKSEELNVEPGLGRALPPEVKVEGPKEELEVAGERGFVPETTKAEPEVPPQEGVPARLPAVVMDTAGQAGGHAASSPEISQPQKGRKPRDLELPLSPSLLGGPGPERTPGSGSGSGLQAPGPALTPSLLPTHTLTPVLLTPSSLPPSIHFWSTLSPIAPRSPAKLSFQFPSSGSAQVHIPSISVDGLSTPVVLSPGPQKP
Summary of the method: as §1

GABPA = biological target: T3, GABPA (Homo sapiens, UniProt Q06546 1-454); details: protein: recombinant; tags: N-terminal GST; dsDNA, one strand shown
T3 sequence: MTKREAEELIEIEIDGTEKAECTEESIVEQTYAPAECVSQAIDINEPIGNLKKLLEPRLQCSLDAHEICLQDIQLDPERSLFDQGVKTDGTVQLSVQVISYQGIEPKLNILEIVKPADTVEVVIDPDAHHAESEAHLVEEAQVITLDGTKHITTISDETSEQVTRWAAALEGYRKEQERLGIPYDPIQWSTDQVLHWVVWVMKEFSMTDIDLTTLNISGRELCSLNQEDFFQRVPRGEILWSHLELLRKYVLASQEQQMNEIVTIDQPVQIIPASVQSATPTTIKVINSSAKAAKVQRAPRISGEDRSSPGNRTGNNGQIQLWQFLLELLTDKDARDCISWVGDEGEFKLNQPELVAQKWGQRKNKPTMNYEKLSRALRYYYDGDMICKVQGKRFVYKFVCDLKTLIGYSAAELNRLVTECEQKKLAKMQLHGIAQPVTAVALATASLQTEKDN
Summary of the method: as §1

ERG = biological target: T4, ERG (Homo sapiens, UniProt P11308 1-479); details: protein: recombinant; tags: N-terminal GST; dsDNA, one strand shown
T4 sequence: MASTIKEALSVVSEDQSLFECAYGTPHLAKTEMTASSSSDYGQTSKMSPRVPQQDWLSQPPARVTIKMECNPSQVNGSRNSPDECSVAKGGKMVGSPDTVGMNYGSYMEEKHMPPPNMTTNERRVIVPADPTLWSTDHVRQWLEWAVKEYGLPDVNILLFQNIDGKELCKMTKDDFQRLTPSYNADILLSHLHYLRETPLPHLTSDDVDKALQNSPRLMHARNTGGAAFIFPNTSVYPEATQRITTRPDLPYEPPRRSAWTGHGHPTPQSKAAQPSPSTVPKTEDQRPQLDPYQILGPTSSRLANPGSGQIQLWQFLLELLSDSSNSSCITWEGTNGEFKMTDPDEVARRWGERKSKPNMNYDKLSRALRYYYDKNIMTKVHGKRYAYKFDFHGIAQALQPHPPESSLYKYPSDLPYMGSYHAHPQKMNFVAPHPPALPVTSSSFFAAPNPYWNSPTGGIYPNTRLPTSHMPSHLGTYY
Summary of the method: as §1

ELF1 = ELF1 (Homo sapiens, UniProt P32519 1-619); details: protein: recombinant; tags: N-terminal GST; dsDNA, one strand shown
Chain of ELF1 (P32519 whole entry): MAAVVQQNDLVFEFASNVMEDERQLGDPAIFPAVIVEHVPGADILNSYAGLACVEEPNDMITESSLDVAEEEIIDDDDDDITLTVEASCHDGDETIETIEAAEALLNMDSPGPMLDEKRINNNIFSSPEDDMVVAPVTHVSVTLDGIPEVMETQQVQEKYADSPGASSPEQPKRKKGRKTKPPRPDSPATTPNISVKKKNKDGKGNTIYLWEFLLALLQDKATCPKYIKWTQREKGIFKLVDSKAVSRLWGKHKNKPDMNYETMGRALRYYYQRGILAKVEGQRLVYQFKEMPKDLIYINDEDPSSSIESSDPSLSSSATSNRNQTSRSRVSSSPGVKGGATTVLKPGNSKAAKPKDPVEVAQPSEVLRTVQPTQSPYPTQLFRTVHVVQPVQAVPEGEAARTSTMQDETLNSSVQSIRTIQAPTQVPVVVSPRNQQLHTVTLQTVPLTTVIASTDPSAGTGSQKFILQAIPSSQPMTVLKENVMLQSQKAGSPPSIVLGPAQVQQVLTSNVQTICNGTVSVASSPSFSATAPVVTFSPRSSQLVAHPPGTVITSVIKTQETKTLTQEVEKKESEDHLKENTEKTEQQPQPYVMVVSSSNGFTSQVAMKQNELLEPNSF
Summary of the method: as §1

EHF = biological target: T5, EHF (Homo sapiens, UniProt Q9NZC4 1-300); details: protein: recombinant; tags: N-terminal GST; dsDNA, one strand shown
T5 sequence: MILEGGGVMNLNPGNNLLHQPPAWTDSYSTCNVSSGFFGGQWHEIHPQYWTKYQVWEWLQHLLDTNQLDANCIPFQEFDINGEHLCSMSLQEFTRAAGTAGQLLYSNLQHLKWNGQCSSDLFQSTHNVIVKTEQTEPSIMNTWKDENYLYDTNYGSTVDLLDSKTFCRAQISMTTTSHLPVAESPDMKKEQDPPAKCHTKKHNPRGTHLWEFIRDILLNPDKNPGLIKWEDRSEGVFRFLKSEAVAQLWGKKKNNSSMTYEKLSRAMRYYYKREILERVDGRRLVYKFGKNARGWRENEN
Summary of the method: as §1

SPI1 = SPI1 (Homo sapiens, UniProt P17947 1-270); details: protein: recombinant; tags: N-terminal GST; dsDNA, one strand shown
Summary of the method: as §1

SPIB = SPIB (Homo sapiens, UniProt Q01892 1-262); details: protein: recombinant; tags: N-terminal GST; dsDNA, one strand shown
Chain of SPIB (Q01892 whole entry): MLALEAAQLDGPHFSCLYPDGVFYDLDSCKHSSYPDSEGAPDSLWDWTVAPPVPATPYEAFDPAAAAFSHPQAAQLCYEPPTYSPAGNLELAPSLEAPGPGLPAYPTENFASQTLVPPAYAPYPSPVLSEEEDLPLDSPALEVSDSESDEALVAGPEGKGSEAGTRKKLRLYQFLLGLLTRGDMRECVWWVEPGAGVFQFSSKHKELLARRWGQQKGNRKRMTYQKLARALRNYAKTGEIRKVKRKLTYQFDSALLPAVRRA
Summary of the method: as §1

ELK3 = biological target: T6, ELK3 (Homo sapiens, UniProt P41970 1-407); details: protein: recombinant; tags: N-terminal GST; dsDNA, one strand shown
T6 sequence: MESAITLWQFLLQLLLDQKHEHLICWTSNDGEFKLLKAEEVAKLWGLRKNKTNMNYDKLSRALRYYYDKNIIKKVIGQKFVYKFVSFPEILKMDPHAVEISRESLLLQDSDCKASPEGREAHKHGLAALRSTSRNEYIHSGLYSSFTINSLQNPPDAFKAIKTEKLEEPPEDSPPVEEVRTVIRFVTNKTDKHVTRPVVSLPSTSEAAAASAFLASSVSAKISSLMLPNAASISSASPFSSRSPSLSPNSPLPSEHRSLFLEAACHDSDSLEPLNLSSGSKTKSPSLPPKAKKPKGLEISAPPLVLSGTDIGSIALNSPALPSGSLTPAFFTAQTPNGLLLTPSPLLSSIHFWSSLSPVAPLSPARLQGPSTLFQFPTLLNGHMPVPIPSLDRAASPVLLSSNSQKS
Summary of the method: as §1

FEV = biological target: T7, FEV (Homo sapiens, UniProt Q99581 1-238); details: protein: recombinant; tags: N-terminal GST; dsDNA, one strand shown
T7 sequence: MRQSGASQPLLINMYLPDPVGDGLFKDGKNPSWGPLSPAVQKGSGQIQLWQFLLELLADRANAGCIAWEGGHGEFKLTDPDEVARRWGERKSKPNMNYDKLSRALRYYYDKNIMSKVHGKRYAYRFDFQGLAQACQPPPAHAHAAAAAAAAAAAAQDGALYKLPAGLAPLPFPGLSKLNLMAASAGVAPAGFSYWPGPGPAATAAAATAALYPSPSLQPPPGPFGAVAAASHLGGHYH
Summary of the method: as §1

ETV5 = ETV5 (Homo sapiens, UniProt P41161 1-510); details: protein: recombinant; tags: N-terminal GST; dsDNA, one strand shown
Chain of ETV5 (P41161 whole entry): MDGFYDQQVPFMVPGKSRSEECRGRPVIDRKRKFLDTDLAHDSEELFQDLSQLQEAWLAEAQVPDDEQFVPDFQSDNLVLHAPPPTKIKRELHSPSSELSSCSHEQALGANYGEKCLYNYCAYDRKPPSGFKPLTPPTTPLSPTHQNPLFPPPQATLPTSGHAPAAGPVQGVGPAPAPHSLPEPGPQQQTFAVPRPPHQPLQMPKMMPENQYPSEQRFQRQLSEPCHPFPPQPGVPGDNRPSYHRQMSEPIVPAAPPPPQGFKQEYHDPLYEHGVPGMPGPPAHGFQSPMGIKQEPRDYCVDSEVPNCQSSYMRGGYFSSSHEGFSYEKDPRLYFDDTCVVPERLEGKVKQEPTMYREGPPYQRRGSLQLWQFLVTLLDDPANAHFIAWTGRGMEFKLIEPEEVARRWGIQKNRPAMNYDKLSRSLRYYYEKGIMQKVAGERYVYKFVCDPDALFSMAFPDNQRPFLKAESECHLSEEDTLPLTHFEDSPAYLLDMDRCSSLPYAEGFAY
Summary of the method: as §1

HSF1 = HSF1 (Homo sapiens, UniProt Q00613 1-529); details: protein: recombinant; tags: N-terminal GST; chain copies: 3; dsDNA, one strand shown
Chain of HSF1 (Q00613 whole entry): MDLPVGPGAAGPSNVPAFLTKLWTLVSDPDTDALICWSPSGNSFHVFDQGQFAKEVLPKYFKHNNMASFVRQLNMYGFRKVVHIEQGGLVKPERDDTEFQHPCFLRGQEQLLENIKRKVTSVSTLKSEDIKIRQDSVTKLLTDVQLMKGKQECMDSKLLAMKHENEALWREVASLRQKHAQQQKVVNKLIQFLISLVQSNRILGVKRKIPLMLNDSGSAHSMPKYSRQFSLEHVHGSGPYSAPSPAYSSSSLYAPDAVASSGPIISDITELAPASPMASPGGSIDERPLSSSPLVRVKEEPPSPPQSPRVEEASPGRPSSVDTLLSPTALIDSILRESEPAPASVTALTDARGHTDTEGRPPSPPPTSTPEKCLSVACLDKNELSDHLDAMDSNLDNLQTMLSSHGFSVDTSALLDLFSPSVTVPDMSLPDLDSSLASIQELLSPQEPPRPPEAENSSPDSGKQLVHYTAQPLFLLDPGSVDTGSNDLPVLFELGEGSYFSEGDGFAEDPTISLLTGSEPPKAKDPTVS
Summary of the method: as §1

SPIC = biological target: T8, SPIC (Homo sapiens, UniProt Q8N5J4 1-248); details: protein: recombinant; tags: N-terminal GST; dsDNA, one strand shown
T8 sequence: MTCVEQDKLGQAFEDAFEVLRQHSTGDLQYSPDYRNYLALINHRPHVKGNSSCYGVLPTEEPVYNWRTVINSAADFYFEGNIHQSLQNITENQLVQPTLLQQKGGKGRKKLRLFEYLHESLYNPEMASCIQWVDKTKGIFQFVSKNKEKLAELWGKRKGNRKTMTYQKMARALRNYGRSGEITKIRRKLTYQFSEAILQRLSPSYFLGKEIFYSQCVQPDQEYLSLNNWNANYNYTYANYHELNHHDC
Summary of the method: as §1

ELF4 = ELF4 (Homo sapiens, UniProt Q99607 1-663); details: protein: recombinant; tags: N-terminal GST; dsDNA, one strand shown
Chain of ELF4 (Q99607 whole entry): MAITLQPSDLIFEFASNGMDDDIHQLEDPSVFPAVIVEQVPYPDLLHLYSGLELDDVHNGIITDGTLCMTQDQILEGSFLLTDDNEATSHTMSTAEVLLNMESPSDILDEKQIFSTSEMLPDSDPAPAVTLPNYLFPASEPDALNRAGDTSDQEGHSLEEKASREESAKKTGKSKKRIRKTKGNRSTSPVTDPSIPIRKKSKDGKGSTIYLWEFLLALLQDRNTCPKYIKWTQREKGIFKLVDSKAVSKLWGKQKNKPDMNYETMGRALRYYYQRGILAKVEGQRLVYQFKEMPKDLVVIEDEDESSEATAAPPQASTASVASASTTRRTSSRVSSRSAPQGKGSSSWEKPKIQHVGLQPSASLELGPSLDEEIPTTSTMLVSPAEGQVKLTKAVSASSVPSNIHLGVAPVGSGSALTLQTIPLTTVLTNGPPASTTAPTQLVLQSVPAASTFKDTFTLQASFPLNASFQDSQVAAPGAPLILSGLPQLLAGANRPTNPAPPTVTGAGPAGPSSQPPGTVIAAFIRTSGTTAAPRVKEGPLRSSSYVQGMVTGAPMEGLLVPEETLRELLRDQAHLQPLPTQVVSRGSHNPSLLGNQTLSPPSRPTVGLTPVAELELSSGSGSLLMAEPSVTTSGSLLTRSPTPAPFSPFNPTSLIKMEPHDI
Summary of the method: as §1

ELK4 = biological target: T9, ELK4 (Homo sapiens, UniProt P28324-2 1-405); details: protein: recombinant; tags: N-terminal GST; dsDNA, one strand shown
T9 sequence: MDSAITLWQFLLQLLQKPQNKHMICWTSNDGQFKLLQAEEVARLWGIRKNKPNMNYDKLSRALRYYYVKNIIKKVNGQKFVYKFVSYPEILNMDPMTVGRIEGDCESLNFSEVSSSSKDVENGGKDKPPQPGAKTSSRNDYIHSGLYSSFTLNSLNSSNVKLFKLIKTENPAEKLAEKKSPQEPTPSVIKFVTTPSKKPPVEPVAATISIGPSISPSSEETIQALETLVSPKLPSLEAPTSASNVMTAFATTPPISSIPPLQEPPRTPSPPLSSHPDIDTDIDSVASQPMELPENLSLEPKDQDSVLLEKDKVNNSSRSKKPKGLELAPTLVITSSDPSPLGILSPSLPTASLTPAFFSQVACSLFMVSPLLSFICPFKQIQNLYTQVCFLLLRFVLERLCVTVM
Summary of the method: as §1

ETV2 = biological target: T10, ETV2 (Homo sapiens, UniProt O00321 1-342); details: protein: recombinant; tags: N-terminal GST; dsDNA, one strand shown
T10 sequence: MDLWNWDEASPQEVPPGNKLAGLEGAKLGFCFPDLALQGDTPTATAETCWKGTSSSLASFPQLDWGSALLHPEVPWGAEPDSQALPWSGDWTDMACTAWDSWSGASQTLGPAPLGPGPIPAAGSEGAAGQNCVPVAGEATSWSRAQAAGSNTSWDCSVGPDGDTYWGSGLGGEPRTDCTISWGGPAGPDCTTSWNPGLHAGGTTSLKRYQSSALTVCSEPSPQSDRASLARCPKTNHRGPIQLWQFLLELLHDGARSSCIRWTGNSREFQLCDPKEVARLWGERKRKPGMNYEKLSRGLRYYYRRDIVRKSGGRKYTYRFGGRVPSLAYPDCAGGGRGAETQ
Summary of the method: as §1

ELF3 = biological target: T11, ELF3 (Homo sapiens, UniProt P78545 1-371); details: protein: recombinant; tags: N-terminal GST; dsDNA, one strand shown
T11 sequence: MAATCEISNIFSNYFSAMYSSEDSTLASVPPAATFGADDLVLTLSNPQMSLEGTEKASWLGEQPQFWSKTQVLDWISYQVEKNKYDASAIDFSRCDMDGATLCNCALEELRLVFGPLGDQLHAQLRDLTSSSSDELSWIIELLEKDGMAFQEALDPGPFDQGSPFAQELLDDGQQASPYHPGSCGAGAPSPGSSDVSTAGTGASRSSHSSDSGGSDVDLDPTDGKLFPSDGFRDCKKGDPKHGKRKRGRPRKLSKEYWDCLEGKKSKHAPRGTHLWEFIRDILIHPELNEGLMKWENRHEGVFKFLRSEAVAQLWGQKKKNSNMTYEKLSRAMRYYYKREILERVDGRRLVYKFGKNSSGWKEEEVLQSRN
Summary of the method: as §1

CRX = CRX (Homo sapiens, UniProt O43186 1-299); details: protein: recombinant; tags: N-terminal GST; dsDNA, one strand shown
Chain of CRX (O43186 whole entry): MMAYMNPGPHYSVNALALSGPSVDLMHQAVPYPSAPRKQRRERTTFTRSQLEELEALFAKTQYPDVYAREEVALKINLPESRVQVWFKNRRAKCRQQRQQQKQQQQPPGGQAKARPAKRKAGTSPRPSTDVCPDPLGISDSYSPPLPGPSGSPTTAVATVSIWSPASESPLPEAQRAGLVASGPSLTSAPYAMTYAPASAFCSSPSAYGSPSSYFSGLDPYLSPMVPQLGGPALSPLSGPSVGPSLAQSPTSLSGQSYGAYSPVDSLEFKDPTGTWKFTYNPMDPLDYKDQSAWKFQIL
Summary of the method: as §1

ETV1 = ETV1 (Homo sapiens, UniProt P50549 1-477); details: protein: recombinant; tags: N-terminal GST; dsDNA, one strand shown
Chain of ETV1 (P50549 whole entry): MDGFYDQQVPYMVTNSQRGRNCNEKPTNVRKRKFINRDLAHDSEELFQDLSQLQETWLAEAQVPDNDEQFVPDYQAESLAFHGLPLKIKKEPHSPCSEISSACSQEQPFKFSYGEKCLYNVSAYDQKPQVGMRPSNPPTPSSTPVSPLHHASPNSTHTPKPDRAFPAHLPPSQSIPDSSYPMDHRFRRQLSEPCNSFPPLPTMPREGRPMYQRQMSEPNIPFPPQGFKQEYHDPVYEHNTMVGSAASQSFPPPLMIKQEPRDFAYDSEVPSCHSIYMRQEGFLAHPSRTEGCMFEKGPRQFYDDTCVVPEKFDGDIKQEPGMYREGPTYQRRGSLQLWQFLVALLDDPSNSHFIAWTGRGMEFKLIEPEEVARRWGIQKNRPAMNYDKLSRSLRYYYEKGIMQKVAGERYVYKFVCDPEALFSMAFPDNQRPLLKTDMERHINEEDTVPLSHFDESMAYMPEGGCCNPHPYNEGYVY
Summary of the method: as §1

Sequence: ACCCGC
- binding signal (FLI1): 1.27 fold enrichment (6-mer frequency, TF over GST control)
- binding signal (ELK1): 1.29 fold enrichment (6-mer frequency, TF over GST control)
- binding signal (GABPA): 1.35 fold enrichment (6-mer frequency, TF over GST control)
- binding signal (ERG): 1.21 fold enrichment (6-mer frequency, TF over GST control)
- binding signal (ELF1): 1.33 fold enrichment (6-mer frequency, TF over GST control)
- binding signal (EHF): 1.2 fold enrichment (6-mer frequency, TF over GST control)
- binding signal (SPI1): 1.32 fold enrichment (6-mer frequency, TF over GST control)
- binding signal (SPIB): 1.27 fold enrichment (6-mer frequency, TF over GST control)
- binding signal (ELK3): 1.32 fold enrichment (6-mer frequency, TF over GST control)
- binding signal (FEV): 1.24 fold enrichment (6-mer frequency, TF over GST control)
- binding signal (ETV5): 1.24 fold enrichment (6-mer frequency, TF over GST control)
- binding signal (HSF1): 1.13 fold enrichment (6-mer frequency, TF over GST control)
- binding signal (SPIC): 1.16 fold enrichment (6-mer frequency, TF over GST control)
- binding signal (ELF4): 1.35 fold enrichment (6-mer frequency, TF over GST control)
- binding signal (ELK4): 1.39 fold enrichment (6-mer frequency, TF over GST control)
- binding signal (ETV2): 1.24 fold enrichment (6-mer frequency, TF over GST control)
- binding signal (ELF3): 1.15 fold enrichment (6-mer frequency, TF over GST control)
- binding signal (CRX): 1.1 fold enrichment (6-mer frequency, TF over GST control)
- binding signal (ETV1): 1.27 fold enrichment (6-mer frequency, TF over GST control)
